Rows were chosen to be rich in hits. Some 17% of all compounds tested hit in one or more screens of this group.
TDP1 cell CPT: DT40-hTDP1 cell growth loss with CPT. chicken DT40 Tdp1-/-;hTDP1 cells + 20 nM CPT, ATP luminescence, 48 h. Potency, µM (highest dose often 46.2 µM), for the others: top-dose activity change, negative = growth inhibition, most hits filed as inhibitors. AID 686979. actives 12% (n = 420,000); note: % is set by controls: 0 for no effect and ±100 for the full control effect; nearly all actives have a fitted effect of over 55% in size
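Chicken DT40 Tdp1-/- cells complemented with human TDP1, 400 cells/well, exposed to compounds plus 20 nM camptothecin for at least 48 h at 37 C; viability read as ATP content by CellTiter-Glo luminescence.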
ATXN2 expr inh: inhibitors of ATXN2 expression. HEK-293 ATXN2-luciferase reporter, luminescence, 24 h. Potency, µM (top dose mostly 57 µM), without a hit: top-dose activity change, negative = inhibition, actives largely listed as inhibitors. actives 0.72% (n = 360,000). AID 1745845; note: % is set by controls: 0 for no effect and ±100 for the full control effect; nearly all actives have a fitted effect of over 55% in size
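ATXN2-luciferase reporter cells (luciferase flanked by upstream and downstream ATXN2 gene portions) were treated 24 h at 37 °C with compounds at up to 57 uM. SteadyGlo luminescence gave expression; GF-AFC fluorescence gave viability.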
S2 tox: viability counter-screen for ATXN expression inhibitors | S2 cells (HEK-293 line with an ATXN2-luciferase reporter) viability, CellTiter-Fluor protease fluorescence, 24 h | Potency, µM (series often up to 56.7 µM), hits mostly cytotoxic | actives 0.49% (n = 400,000); note: nearly all actives have a fitted effect of over 40% in size
TGFb SMAD3 inh: TGF-b pathway inhibition | Potency, µM (highest dose often 46.1 µM), for the others: top-dose activity, negative = inhibition, hits mostly inhibitors | actives 1.2% (n = 410,000) | HepG2 CAGA-GFP TGF-b/SMAD3 reporter, GFP fluorescence, 18 h; TGF-beta stimulated, 500 pg/mL final; note: % is set by controls: 0 for no effect and ±100 for the full control effect; nearly all actives have a fitted effect of over 65% in size
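First, reporter cells (HEPG2 CAGA-GFP) rested 2 h at 37 degrees C. Next, compounds were pinned in and TGF-beta added to 500 pg/mL final. After 18 h, GFP was imaged per cell and summed per well.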
TDP1 cell noCPT: qHTS for Inhibitors of human tyrosyl-DNA phosphodiesterase 1 (TDP1): qHTS in cells in absence of CPT. DT40 Tdp1-/- hTDP1 cells, no CPT, ATP luminescence, 48 h. Potency, µM (series often up to 46.2 µM), inactives show at the highest dose activity change, negative = growth inhibition, hits mostly inhibitors. actives 15% (n = 420,000); note: % is set by controls: 0 for no effect and ±100 for the full control effect; nearly all actives have a fitted effect of over 55% in size
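Chicken DT40 Tdp1-/- cells stably complemented with human TDP1 were seeded at 400 cells/well with DMSO in place of 20 nM camptothecin. After compound pinning, cells grew at least 48 hr at 37 °C; viability read by CellTiter-Glo luminescence.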
HepG2 tox: counter-screen for TGF-b inhibitors: cytotoxicity in HepG2 cells; HepG2 CAGA-GFP viability, ATP luminescence, 18 h; Potency, µM (top dose mostly 46.1 µM), for inactives: at the highest dose activity change, negative = cytotoxicity, actives largely listed as cytotoxic; actives 0.76% (n = 410,000); AID 588856
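HepG2 CAGA-GFP cells (1000/well, DMEM with 1% FBS) received compound, then TGF-beta at 500 pg/mL final, and were incubated 18 hours at 37 degrees C. Viability was read by CellTiter-Glo luminescence. Media-only wells were set as complete cell-killing and DMSO as no toxicity.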
An asterisk follows results filed as active; i = inactive; ? = inconclusive; . = no result given; [ ] = another dose, or the depositor's remark. Calls come from the whole dose curve; as a rule, active = well fitted curve in the direction sought with a large enough effect; inconclusive = small, poorly fitted or top-dose-only effect, or another doubt; inactive = no such curve, though single readings can be large; an effect the other way counts as inactive or inconclusive. Potency is the fitted concentration of half-maximal effect.

SMILES | TDP1 cell CPT | ATXN2 expr inh | S2 tox | TGFb SMAD3 inh | TDP1 cell noCPT | HepG2 tox
COCCCNC(=O)c1c(NC(=O)Cc2coc3cc(C)ccc23)sc2c1CCCC2 | 16.4µM* | 71.6% | i | -15.0% | 16.4µM* | -53.2%
CCN(CC)CC(O)COCCC12CC3CC(CC(C3)C1)C2 (stereo unspecified) | ? | -10.2% | i | -3.6% | ? | -5.8%
O=C(CNC(=O)c1cccc(F)c1)N/N=C/c1cc(Br)ccc1OCc1ccccc1 | ? | -11.6% | i | -36.7% | ? | -31.9%
O=C(Nc1ccncc1)c1cnn2c1NC(=C1CC1)C=C2C(F)F | 10µM* | . | . | 1.1% | 11.2µM* | 2.3%
O=c1c(-c2ccccc2)nc2cnc(N3CCOCC3)nc2n1Cc1ccc(F)cc1 | -14.8% | . | . | . | -2.0% | .
COc1ccc(-n2c(=O)cnc3cnc(N(C)C)nc32)cc1 | 23.1µM* | . | . | . | ? | .
CN(Cc1cnc2nc(N)nc(N)c2n1)c1ccc(C(=O)NC(CCC(=O)O)C(=O)O)cc1C(F)(F)F (stereo unspecified) | 0.0291µM* | ? | i | -24.6% | 0.184µM* | -62.6%
CC(=O)c1cccc(NC(=S)NC2CCCCCCC2)c1 | -2.0% | -8.9% | i | 0.0% | 1.9% | -1.0%
COc1ccc(S(=O)(=O)N2Cc3ccccc3CC2C(=O)Nc2nccs2)cc1 (stereo unspecified) | ? | 42.3% | i | ? | ? | -37.0%
C#CCOCCOCCOCCNc1nc(N2CCN(C(=O)Cn3cc(CC(C)O)nn3)CC2)nc(N2CCN(C(=O)[C@H](CCCCN)n3cc(CCC(=O)O)nn3)CC2)n1 (stereo partly specified) | 2.7% | 10.1% | i | ? | 3.4% | 2.8%
COc1ccc(/C(O)=C2/C(=O)C(=O)N(CCN3CCNCC3)C2c2cccc([N+](=O)[O-])c2)cc1 (stereo unspecified) | -9.8% | 4.0% | i | -0.5% | -2.3% | -9.9%
CCn1c(=S)sc2c(=O)n(CC(=O)Nc3ccc(OC)c(Cl)c3)c(C)nc21 | ? | 1.2% | i | -6.0% | 6.5% | -32.0%
Cc1csc(-c2nnc(Nc3ccc(Oc4ncccc4-c4ccnc(N)n4)cc3)c3ccccc23)c1 | . | 12.2µM* | . | . | . | .
COC(=O)c1ccccc1NC(=O)C1CCCN(c2ncnc3onc(C)c23)C1 (stereo unspecified) | ? | -9.1% | ? | -10.0% | ? | 1.3%
C#CCN1C(=O)C(O)(CC(=O)/C=C/C=C/c2ccccc2)c2ccccc21 (stereo unspecified) | ? | . | i | ? | 23.1µM* | -32.3%
CCCN(CC(=O)Nc1ccccc1C)C(=O)c1ccc(S(=O)(=O)N2CCCCCC2)cc1 | 6.0% | 2.9% | i | -0.8% | -0.3% | -13.7%
O=C(COc1ccc(C(=O)c2ccccc2)cc1)NC1CCCCC1 | -6.4% | -3.4% | i | 2.9% | -17.7% | -0.6%
O=C(Oc1ccccc1)c1ccc2c(c1)C(=O)N(Cc1ccncc1)C2=O | -11.2% | -10.6% | i | -7.9% | ? | -31.6%
CC(C)c1ccc(NC(=O)CSC2=Nc3ccccc3C3=NC(CC(=O)NC4CCCCC4)C(=O)N23)cc1 (stereo unspecified) | 20.6µM* | . | . | ? | 20.6µM* | 12.6µM*
CC[n+]1c(/C=C(\C)OC)sc2ccccc21 | -5.9% | -10.4% | i | -0.9% | -15.7% | 1.5%
CSc1nnc(-c2ccccc2)n1C | -3.4% | -5.1% | i | -10.1% | -4.3% | -5.7%
COc1cc2oc(=O)cc(-c3cccc(-c4ccc(C(F)(F)F)cc4)c3)c2c(OC)c1OC | 23.1µM* | -6.3% | i | ? | 14.6µM* | -27.7%
O=c1c(-c2ccccc2)nc2ccccc2n1C(c1ccccn1)c1nc2ccccc2[nH]1 (stereo unspecified) | ? | . | . | . | 9.2µM* | .
COc1ccc2[nH]c(=O)c(CN(CCN3CCCC3)C(=O)Nc3ccccc3Cl)cc2c1 | ? | 4.6% | i | 2.7% | ? | -34.5%
Cc1ccccc1NC(=O)C(=O)NCC1(c2ccccc2)CCCC1 | ? | . | . | ? | 16.4µM* | 5.1%
SMILES | TDP1 cell CPT | ATXN2 expr inh | S2 tox | TGFb SMAD3 inh | TDP1 cell noCPT | HepG2 tox
COc1cc(/C=C2\CC/C(=C\c3ccc(OCCO)c(OC)c3)C2=O)ccc1OCCO | ? | 1.6%[11.3 µM] | i | 0.3% | 23.1µM* | 2.0%
CCOC(=O)C1CCCN(C(=O)c2cc(Nc3ccc(OC)cc3OC)nc3ccccc23)C1 (stereo unspecified) | 16.4µM* | 10.5% | ? | -18.7% | 20.6µM* | -3.0%
COc1cccc(Nc2cc(C)nc3ccccc23)c1 | ? | ? | ? | ? | 20.6µM* | -21.8%
COC(=O)[C@@]12CCCCN1[C@H](c1ccc(-c3cccc(Cl)c3)cc1)[C@@H]1C(=O)N(C)C(=O)[C@@H]12 | 20.6µM* | ? | ? | -13.4% | 13µM* | 3.8%
CCOc1ccc(-c2c[n+]3c(n2-c2ccccc2)CCCCC3)cc1 | 0.082µM* | ? | i | ? | 0.0073µM* | -41.7%
Cc1c(N=C2SCC(=O)N2/N=C/c2ccccc2)c(=O)n(-c2ccccc2)n1C | -5.1% | 5.0% | i | 25.8% | 2.0% | -102.1%
CCCN(CC(=O)Nc1ccc(F)c(F)c1F)CC(=O)Nc1c(C)n(C)n(-c2ccccc2)c1=O | ? | -6.5% | i | -3.7% | 3.0% | 3.9%
CCNC(=S)N1CCN(CCN2C(=O)c3cccc4cccc(c34)C2=O)CC1 | -27.2% | -2.8% | i | 16.6% | ? | 3.9%
O=C(Cn1ncc2c3ccccc3n(Cc3cccc(Cl)c3)c2c1=O)N1CCCCC1 | 20.6µM* | 0.6% | ? | -7.5% | 11.6µM* | 2.5%
CC(C)(C)c1cc(NC(=O)Nc2ccc(Br)cc2Cl)no1 | 20.6µM* | 0.6% | i | ? | ? | -28.0%
Cc1ccc(C)c(NC(=O)Cn2cc(S(=O)(=O)c3ccc(F)cc3)c(=O)c3cc(F)ccc32)c1 | 4.9% | 3.7% | i | 32.3% | -7.6% | -0.2%
CCCC(=O)Oc1ccccc1C1SCc2cc(C)c(C)cc2CS1 | 18.4µM* | 5.8% | i | -3.0% | 25.9µM* | -5.6%
COc1ccccc1C(=O)Nc1nnc(-c2ccc3c(c2)CCCC3)o1 | ? | 4.8% | i | ? | 23.1µM* | -55.9%
